# Test results: the supplement of paper PMC10105736
# Values without a mark were called inactive.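 How the source made its calls: active = MAPPIT score above the 99th percentile of random reference set scores in the same batch; inactive = at or below it.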
# Experiments:
# Test in all cases: MAPPIT interaction score (arbitrary units); higher = stronger binary interaction signal, active = hit call of the paper
# CG15728 = details: MAPPIT configuration: N-C; pair source set: screen_3
# CG17776 = details: MAPPIT configuration: N-N; pair source set: Lit-BS-16
# CG15576 = details: MAPPIT configuration: N-N; pair source set: Curagen_low_conf
# CG17162 = details: MAPPIT configuration: N-C
# CG15529 = details: MAPPIT configuration: N-C; pair source set: screen_4
# CG16904 = details: MAPPIT configuration: N-N; pair source set: Curagen_low_conf
# CG2865 = details: MAPPIT configuration: N-N; pair source set: Curagen_low_conf
# Cul3 = details: pair source set: Lit-BM-16
# puc = details: pair source set: Lit-BM-16
# spir = details: MAPPIT configuration: N-N; pair source set: Curagen_low_conf
# 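Further: HEK293T cells with Epo stimulation, STAT-responsive firefly luciferase reporter, fold induction versus unstimulated cells divided by the larger fold induction of two negative controls lacking either bait or prey.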
binder,measurement,setting,value
REPTOR-BP (protein) MADMEIQSNKMSITEETQVQTRKECGKRGRKPGRKTSTEKLDMKAKLERSRQSARECRARKKLRYQYLEELVADREKAVVALRTELERLIQWNNQLSESNTPTNNDQLLQELGILKQE,MAPPIT interaction score,CG15728,1.49
same,MAPPIT interaction score,CG17776,-0.21
Nedd8 (protein) MLIKVKTLTGKEIEIDIEPTDKVDRIKERVEEKEGIPPQQQRLIFSGKQMNDDKTAADYKVQGGSVLHLVLALRGGDSILTPCV,MAPPIT interaction score,CG15576,1.7
p38c (protein) MPEFVRVAINESLWEFPDIYEFVRFLGGGSFGQVAKVRLRGTENYFAMKRLMRPFEREEDAKGTYREIRLLKHMNHRNVISLLNVFHPPAHNMMEFQQVYLVTHLMDADLHRYSRSKRMSDQEIRIILYQILRGLKYIHSAGVVHRDLKPCNIAVNGNSEVRILDFGLSRMCADKMTDHVGTMWYLAPEIIFLRGQYTKAIDVWSVGCILAELITDRVLFRGENYVSQIRCLINIMGTPTREFITGISMERSRNYLEGYPLRQRCDFHHLFMGYDVQAIDLMEKMLEMVPEKRITAAEAMLHPYLRDLIEPHHHAEDTAPVYDQNFENMVLPVKCWKELVSHEIRNFRPDQLDLHF,MAPPIT interaction score,CG17162; pair source set: screen_3,0.769
CG3817 (protein) MALLTEKRVKKTHAPASDSSPEESDSEGSQNSASEAEGNAGWADSIQKVLKTTKPKTQKKTVLARAKKSQAAVRFQKDAANKKPGFDFEIEKADVKEEDEGDNHEDEKPQASALDATLTKQQRKNVPLQLRVKPSFRDMERERTLRKVATRGVVQFFNAVRIQQKDLQQQLEEAGPLDSRQDAVLNNINKRKFLDVLMSGKRAKSTPVDNAVKKEEQETDDDDEDKGSSGKKKSEWSVLREDFMTNKKIKHWDEEDDDEEGHNDEADDSDYDDGEE,MAPPIT interaction score,CG15529,1.02
B-H1 (protein) MKDSMSILTQTPSEPNAAHPQLHHHLSTLQQQHHQHHLHYGLQPPAVAHSIHSTTTMSSGGSTTTASGIGKPNRSRFMINDILAGSAAAAFYKQQQHHQQLHHHNNNNNSGSSGGSSPAHSNNNNNINGDNCEASNVAGVGVLPSALHHPQPHPPTHPHTHPHALMHPHGKLGHFPPTAGGNGLNVAQYAAAMQQHYAAAAAAAAARNNAAAAAAAAAAAAAAGVAAPPVDGGVDGGVGLAPPAGGDLDDSSDYHEENEDCDSGNMDDHSVCSNGGKDDDGNSVKSGSTSDMSGLSKKQRKARTAFTDHQLQTLEKSFERQKYLSVQERQELAHKLDLSDCQVKTWYQNRRTKWKRQTAVGLELLAEAGNFAAFQRLYGGSPYLGAWPYAAAAGAAHGATPHTNIDIYYRQAAAAAAMQKPLPYNLYAGVPSVGVGVGVGVGPAPFSHLSASSSLSSLSSYYQSAAAAASAANPGGPHPVAPPPSVGGGSPPSGLVKPIPAHSASASPPPRPPSTPSPTLNPGSPPGRSVDSCSQSDDEDQIQV,MAPPIT interaction score,CG17162; pair source set: screen_4,4.06 (active)
rdx (protein) MFEPYVKIKKKRSVNEIYENENLEQQQHHLQQQQQQPATSDNCCCENGEPQNAPEVATATVAATSVAATSAAATVATGAAASSSSSGNCSRLQQLISTPPVLLRRSSLQQQQHQQQQHHPHTPAATATPPQQQQQQQAAPSVLQQHLGHLNYESGATAAAAATAAAAAATVATSRSGSATLAQHLATPSNILQAAFGSSNLQHILTRSAPSPSSSAISSNNCSSACAGNTHYNGGNSNSGSSSSNSNHHSNSIIASRLFGAASSSSSSSSSSASASSSSVAASSSSSSHHLHSHHSALTNSITNRINQSIRRHLNQQQHHHPLSASSSSASASPSASTSSSSSYQQSSVQQQHYNCAHPAQQQQHHHHHHSSSSSSSSSSSSSHHHHNSSSSSNSNNQQQPQQSPLCLVLLVKCPNSKEFCNAAANFCDKRLPVNECQASQTARVTSNLHASSSTMAVSRVPSPPLPEVNTPVAENWCYTQVKVVKFSYMWTINNFSFCREEMGEVLKSSTFSAGANDKLKWCLRVNPKGLDEESKDYLSLYLLLVSCNKSEVRAKFKFSILNAKREETKAMESQRAYRFVQGKDWGFKKFIRRDFLLDEANGLLPEDKLTIFCEVSVVADSVNISGQSNIVQFKVPECKLSEDLGNLFDNEKFSDVTLSVGGREFQAHKAILAARSDVFAAMFEHEMEERKLNRVAITDVDHEVLKEMLRFIYTGKAPNLEKMADDLLAAADKYALEKLKVMCEEALCVNLSVETAAETLILADLHSADQLKAQTIDFINTHATDVMETSGWQNMITTHSHLIAEAFRALATQQIPPIGPPRKRVKMS,MAPPIT interaction score,CG16904,-0.125
same,MAPPIT interaction score,CG2865,-0.131
same,MAPPIT interaction score,Cul3; MAPPIT configuration: N-C,1.12
same,MAPPIT interaction score,Cul3; MAPPIT configuration: N-N,0.911
same,MAPPIT interaction score,puc; MAPPIT configuration: N-C,0.404
same,MAPPIT interaction score,puc; MAPPIT configuration: N-N,0.467
same,MAPPIT interaction score,spir,0.125
Yp3 (protein) MMSLRICLLATCLLVAAHASKDASNDRLKPTKWLTATELENVPSLNDITWERLENQPLEQGAKVIEKIYHVGQIKHDLTPSFVPSPSNVPVWIIKSNGQKVECKLNNYVETAKAQPGFGEDEVTIVLTGLPKTSPAQQKAMRRLIQAYVQKYNLQQLQKNAQEQQQQLKSSDYDYTSSEEAADQWKSAKAASGDLIIIDLGSTLTNFKRYAMLDVLNTGAMIGQTLIDLTNKGVPQEIIHLIGQGISAHVAGAAGNKYTAQTGHKLRRITGLDPAKVLSKRPQILGGLSRGDADFVDAIHTSTFAMGTPIRCGDVDFYPNGPSTGVPGSENVIEAVARATRYFAESVRPGSERNFPAVPANSLKQYKEQDGFGKRAYMGLQIDYDLRGDYILEVNAKSPFGQRSPAHKQAAYHGMHHAQN,MAPPIT interaction score,CG15576,0.532
